# Results reported in ChEMBL document CHEMBL1961873, “Compounds: GSK PKIS; Assays: Nanosyn kinase panel” (2012).
# What was measured:
# [1] = molecular target: Casein kinase I isoform gamma-2 (Homo sapiens) (UniProt P78368); details: at 1 µM
# [2] = molecular target: Casein kinase I isoform gamma-3 (Homo sapiens) (UniProt Q9Y6M4); details: at 0.1 µM
# [3] = molecular target: Casein kinase I isoform gamma-3 (Homo sapiens) (UniProt Q9Y6M4); details: at 1 µM
# [4] = molecular target: Cyclin-dependent kinase 1 (Homo sapiens) (UniProt P06493); details: at 0.1 µM
# [5] = molecular target: Cyclin-dependent kinase 1 (Homo sapiens) (UniProt P06493); details: at 1 µM
# [6] = molecular target: Cyclin-dependent kinase 2 (Homo sapiens) (UniProt P24941); details: at 0.1 µM
# [7] = molecular target: Cyclin-dependent kinase 2 (Homo sapiens) (UniProt P24941); details: at 1 µM
# [8] = molecular target: Cyclin-dependent kinase 2 (Homo sapiens) (UniProt P24941); details: at 0.1 µM; remark: listed apart in the source
# [9] = molecular target: Cyclin-dependent kinase 2 (Homo sapiens) (UniProt P24941); details: at 1 µM; remark: listed apart in the source
# [10] = molecular target: T1, CDK3/Cyclin E (Homo sapiens) (UniProt P24864+Q00526); details: at 0.1 µM
# [11] = molecular target: T1, CDK3/Cyclin E (Homo sapiens); details: at 1 µM
# [12] = molecular target: Cyclin-dependent kinase 4 (Homo sapiens) (UniProt P11802); details: at 0.1 µM
# [13] = molecular target: Cyclin-dependent kinase 4 (Homo sapiens) (UniProt P11802); details: at 1 µM
# [14] = molecular target: Cyclin-dependent kinase 5 (Homo sapiens) (UniProt Q00535); details: at 0.1 µM
# [15] = molecular target: Cyclin-dependent kinase 5 (Homo sapiens) (UniProt Q00535); details: at 1 µM
# [16] = molecular target: Cyclin-dependent kinase 6 (Homo sapiens) (UniProt Q00534); details: at 0.1 µM
# [17] = molecular target: Cyclin-dependent kinase 6 (Homo sapiens) (UniProt Q00534); details: at 1 µM
# [18] = molecular target: Dual specificity protein kinase CLK2 (Homo sapiens) (UniProt P49760); details: at 0.1 µM
# [19] = molecular target: Dual specificity protein kinase CLK2 (Homo sapiens) (UniProt P49760); details: at 1 µM
# [20] = molecular target: Dual specificity protein kinase CLK3 (Homo sapiens) (UniProt P49761); details: at 0.1 µM
# Dual specificity protein kinase CLK3 (Homo sapiens), sequence (P49761 whole entry, looked up): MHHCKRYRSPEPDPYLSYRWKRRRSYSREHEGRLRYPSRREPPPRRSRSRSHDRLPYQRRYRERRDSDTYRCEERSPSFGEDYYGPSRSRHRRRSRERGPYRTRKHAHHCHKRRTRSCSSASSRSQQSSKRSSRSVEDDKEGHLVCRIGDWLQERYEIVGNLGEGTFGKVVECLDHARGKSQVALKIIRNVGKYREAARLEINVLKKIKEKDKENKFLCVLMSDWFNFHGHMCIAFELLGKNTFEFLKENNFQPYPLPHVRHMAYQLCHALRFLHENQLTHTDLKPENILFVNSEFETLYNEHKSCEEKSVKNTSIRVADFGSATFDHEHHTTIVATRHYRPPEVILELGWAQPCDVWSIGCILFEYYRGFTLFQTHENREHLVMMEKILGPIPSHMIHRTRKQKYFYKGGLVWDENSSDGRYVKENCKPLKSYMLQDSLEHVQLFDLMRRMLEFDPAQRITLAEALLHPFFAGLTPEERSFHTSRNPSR
# Cyclin-dependent kinase 6 (Homo sapiens), sequence (Q00534 whole entry): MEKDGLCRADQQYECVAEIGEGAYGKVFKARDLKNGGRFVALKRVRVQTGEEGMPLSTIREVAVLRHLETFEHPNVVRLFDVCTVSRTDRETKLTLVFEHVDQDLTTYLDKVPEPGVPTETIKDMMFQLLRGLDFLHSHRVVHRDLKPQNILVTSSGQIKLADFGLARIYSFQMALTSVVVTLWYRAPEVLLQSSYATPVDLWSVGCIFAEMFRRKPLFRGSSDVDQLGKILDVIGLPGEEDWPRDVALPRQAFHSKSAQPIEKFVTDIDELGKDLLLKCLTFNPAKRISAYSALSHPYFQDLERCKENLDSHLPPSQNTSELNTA
# T1 sequence (P24864 whole entry, looked up): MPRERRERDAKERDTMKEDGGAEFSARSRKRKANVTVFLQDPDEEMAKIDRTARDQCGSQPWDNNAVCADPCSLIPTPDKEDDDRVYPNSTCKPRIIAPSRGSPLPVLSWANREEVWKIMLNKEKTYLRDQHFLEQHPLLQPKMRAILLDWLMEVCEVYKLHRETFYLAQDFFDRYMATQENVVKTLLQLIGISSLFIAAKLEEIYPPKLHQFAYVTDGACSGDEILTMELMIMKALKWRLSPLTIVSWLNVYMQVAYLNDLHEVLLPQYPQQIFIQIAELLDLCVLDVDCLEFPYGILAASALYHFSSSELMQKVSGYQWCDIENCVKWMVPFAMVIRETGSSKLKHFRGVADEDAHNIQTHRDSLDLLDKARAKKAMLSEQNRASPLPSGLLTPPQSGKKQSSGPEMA
# T1 sequence (Q00526 whole entry, looked up): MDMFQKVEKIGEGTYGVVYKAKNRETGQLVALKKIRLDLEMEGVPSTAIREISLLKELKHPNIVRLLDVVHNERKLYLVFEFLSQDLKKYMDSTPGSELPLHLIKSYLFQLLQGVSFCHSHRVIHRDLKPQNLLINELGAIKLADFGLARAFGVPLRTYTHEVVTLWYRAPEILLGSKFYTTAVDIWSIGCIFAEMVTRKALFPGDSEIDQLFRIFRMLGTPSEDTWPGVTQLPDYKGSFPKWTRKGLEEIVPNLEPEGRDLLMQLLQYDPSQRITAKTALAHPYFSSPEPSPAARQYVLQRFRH
# Cyclin-dependent kinase 1 (Homo sapiens), sequence (P06493 whole entry, looked up): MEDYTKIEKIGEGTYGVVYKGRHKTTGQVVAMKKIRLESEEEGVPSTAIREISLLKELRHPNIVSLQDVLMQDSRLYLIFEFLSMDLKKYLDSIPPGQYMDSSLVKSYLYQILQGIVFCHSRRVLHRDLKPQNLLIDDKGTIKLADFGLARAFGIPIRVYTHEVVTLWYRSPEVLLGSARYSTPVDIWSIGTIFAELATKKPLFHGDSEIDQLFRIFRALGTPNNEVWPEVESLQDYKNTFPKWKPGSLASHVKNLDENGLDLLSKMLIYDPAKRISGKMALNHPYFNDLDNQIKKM
# Casein kinase I isoform gamma-3 (Homo sapiens), sequence (Q9Y6M4 whole entry, looked up, canonical isoform): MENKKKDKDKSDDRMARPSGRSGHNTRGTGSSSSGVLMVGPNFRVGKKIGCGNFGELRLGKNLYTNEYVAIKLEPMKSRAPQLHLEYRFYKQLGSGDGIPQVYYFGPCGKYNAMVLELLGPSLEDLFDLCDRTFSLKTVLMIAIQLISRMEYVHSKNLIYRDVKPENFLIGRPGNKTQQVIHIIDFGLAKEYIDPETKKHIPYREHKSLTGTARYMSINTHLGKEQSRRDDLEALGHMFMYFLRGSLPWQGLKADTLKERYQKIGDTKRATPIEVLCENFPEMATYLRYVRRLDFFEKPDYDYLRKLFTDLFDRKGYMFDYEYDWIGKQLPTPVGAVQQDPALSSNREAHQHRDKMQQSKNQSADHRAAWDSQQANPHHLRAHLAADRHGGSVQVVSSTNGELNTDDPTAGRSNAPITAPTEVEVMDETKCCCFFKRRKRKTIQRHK
# Dual specificity protein kinase CLK2 (Homo sapiens), sequence (P49760 whole entry, looked up): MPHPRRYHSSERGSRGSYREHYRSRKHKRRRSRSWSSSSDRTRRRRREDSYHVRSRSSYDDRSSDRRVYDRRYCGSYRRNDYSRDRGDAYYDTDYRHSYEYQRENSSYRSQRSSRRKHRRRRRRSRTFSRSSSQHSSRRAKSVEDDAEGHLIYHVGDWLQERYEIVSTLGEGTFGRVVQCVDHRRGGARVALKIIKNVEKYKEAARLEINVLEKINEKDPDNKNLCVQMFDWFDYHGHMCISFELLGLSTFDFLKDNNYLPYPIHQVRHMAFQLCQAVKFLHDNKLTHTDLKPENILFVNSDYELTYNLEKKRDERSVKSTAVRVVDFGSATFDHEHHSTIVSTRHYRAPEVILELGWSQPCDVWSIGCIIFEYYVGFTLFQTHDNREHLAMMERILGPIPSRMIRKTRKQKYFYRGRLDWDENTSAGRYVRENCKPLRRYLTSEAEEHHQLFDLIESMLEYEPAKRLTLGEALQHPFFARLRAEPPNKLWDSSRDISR
# Cyclin-dependent kinase 5 (Homo sapiens), sequence (Q00535 whole entry, looked up): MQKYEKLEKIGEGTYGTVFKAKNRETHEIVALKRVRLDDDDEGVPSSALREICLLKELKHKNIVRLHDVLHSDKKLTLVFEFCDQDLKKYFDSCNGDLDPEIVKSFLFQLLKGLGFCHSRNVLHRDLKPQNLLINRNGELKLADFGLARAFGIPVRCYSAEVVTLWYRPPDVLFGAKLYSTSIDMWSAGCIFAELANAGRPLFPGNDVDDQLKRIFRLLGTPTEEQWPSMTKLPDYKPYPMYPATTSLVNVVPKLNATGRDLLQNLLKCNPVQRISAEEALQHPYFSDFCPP
# Cyclin-dependent kinase 4 (Homo sapiens), sequence (P11802 whole entry): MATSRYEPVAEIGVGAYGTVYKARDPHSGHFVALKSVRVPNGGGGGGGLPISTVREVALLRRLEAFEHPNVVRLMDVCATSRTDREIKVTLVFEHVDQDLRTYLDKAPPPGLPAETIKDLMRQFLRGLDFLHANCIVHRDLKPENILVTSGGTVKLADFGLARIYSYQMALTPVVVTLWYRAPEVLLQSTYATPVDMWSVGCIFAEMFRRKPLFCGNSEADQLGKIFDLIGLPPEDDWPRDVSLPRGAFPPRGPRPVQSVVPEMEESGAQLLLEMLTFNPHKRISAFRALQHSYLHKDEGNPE
# Casein kinase I isoform gamma-2 (Homo sapiens), sequence (P78368 whole entry, looked up, canonical isoform): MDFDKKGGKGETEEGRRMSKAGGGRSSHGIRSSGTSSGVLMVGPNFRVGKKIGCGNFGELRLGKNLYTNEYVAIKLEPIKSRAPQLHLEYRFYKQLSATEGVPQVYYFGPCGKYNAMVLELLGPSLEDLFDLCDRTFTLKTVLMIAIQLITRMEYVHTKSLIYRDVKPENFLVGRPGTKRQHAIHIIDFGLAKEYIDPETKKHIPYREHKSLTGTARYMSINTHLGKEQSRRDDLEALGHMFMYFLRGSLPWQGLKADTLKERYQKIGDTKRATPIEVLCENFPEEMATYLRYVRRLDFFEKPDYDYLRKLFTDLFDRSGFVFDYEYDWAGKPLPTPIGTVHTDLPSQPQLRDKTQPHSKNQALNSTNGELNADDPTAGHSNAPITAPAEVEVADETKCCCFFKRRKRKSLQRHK
SMILES,inhibition [1] [%],inhibition [2] [%],inhibition [3] [%],inhibition [4] [%],inhibition [5] [%],inhibition [6] [%],inhibition [7] [%],inhibition [8] [%],inhibition [9] [%],inhibition [10] [%],inhibition [11] [%],inhibition [12] [%],inhibition [13] [%],inhibition [14] [%],inhibition [15] [%],inhibition [16] [%],inhibition [17] [%],inhibition [18] [%],inhibition [19] [%],inhibition [20] [%]
C#Cc1cccc(Nc2ncnc3ccc(OCCCCNCCS(C)(=O)=O)cc23)c1,1.61,-0.3,0.33,-2.94,-2.94,-1.15,-0.68,0.97,1.11,3.19,-3.02,-1.23,0.97,-2.73,-2.83,-4.26,0.21,1.01,1.36,-1.3
COc1ccc2cc(-c3c(-c4ccncc4)nc(-c4ccc([S+](C)[O-])cc4C)n3C)ccc2c1 (stereo not given),-0.3,-1.01,-1.93,0.98,3.25,0.63,-1.45,1.09,1.29,-1.08,0.89,2.2,5.75,0.73,2.04,2.45,4.45,1.09,1.03,0.64
O=C(Nc1n[nH]c2cc(-c3cc(F)ccc3F)ccc12)C1CC1,3.38,1.27,2.99,1.12,7.47,2.01,17.3,2.48,11.6,2.32,5.19,1.96,8.77,0.68,5.38,4.69,39.6,-0.48,1.29,0.11
CCS(=O)(=O)c1ccc(OC)c(Nc2ncc(-c3ccccc3Cl)o2)c1,1.51,-0.55,0.35,0.87,0.32,0.49,3.52,-0.35,1.49,-7.09,-0.99,-0.77,-0.72,0.11,0.87,4.47,3.06,4.19,34.1,0.66
NC(=O)c1cc(-c2ccc(F)cc2)cc(-c2ccncc2)c1N,6.08,4.13,2.66,0.65,0.73,2.41,-6.47,2.49,2.14,4.68,-2.25,4.11,2.25,-0.26,-1.83,0.37,-0.58,0.69,1.24,1.01
Nc1nccc(-c2c(-c3ccc(F)cc3)ncn2C2CCC(O)CC2)n1 (stereo not given),3.41,-1.07,10.8,0.17,5.68,-0.46,-4.73,0.06,1.24,-1,-0.81,0.24,1.17,0.55,1.98,1.41,1.1,1.54,0.55,1.02
CS(=O)(=O)CCNCc1cc(-c2cc3c(Nc4ccc(OCc5cccc(F)c5)c(Cl)c4)ncnc3s2)cs1,4.61,3.07,1.92,2.55,0.45,3.05,1.47,1.9,4.94,-3.37,-0.74,2.57,4.29,0.44,0.56,-2.32,-0.13,2.41,2.14,2.21
COc1ccc2cc(-c3c(-c4ccncc4)nc(-c4ccc(S(C)(=O)=O)cc4C)n3C)ccc2c1,4.03,3.31,2.13,1.11,1.69,2.79,-7.25,3.25,2.47,5.76,-3.73,3.77,4.56,0.42,-0.58,0.01,1.21,0.85,-1.59,1.66
CCC(=O)Nc1ccc(C)c(-c2ccc(C(=O)NCC3CC3)cc2)c1,3.16,1.58,1.61,2.88,2.38,3.84,3.06,3.5,4.47,-1.57,-2.39,3.38,5.05,1.58,1.54,0.4,0,0.05,-0.08,0.16
C[C@@H](Oc1cc(-n2cnc3ccc(OC4CCN(C)CC4)cc32)sc1C(N)=O)c1ccccc1Cl,-0.19,-1.77,-4.38,-1.71,-2.15,-1.38,-0.94,-0.63,2.09,-3.54,0.13,-0.83,-0.3,-2.91,-2.26,-5.27,-2.7,3.05,6.53,-2.76
COc1cc(Nc2ncc3c(C)nc(-c4cccc(Oc5ccccc5)c4)n3n2)cc(OC)c1OC,3.44,1.22,5.12,-0.4,0.45,2.04,2.37,0.75,3.13,0.34,3.12,0.68,1.99,0.07,1.06,2.92,3.25,0.86,3.28,0.71
O=C1Nc2ccccc2/C1=C/Nc1ccc(-n2cncn2)cc1,8.25,2.62,5.16,1.97,10.6,2.39,13.3,6.28,22.2,7.69,16.1,9.53,25.2,3.62,21.5,18,66.2,4.14,21.6,0.91
COc1ccc(C2=C(N3CCc4ccccc43)C(=O)NC2=O)cc1,4.63,1.81,3.33,1.56,3.2,3.48,3.47,4.49,6.31,3.69,-1.35,3.95,4.61,1.51,3.83,4.88,7.18,0.19,7.06,2.88
CCN(CC)Cc1ccc(Nc2nccc(-c3cnn4ncccc34)n2)cc1,13.7,0.62,10.6,36.3,68.1,39.5,82.5,40.4,70.1,28.6,78.8,53.8,69.8,32.1,66.8,25.9,62.1,50.1,91.7,-2.57
